The record followed here is PubChem BioAssay.

Several values for one entry are separate records, joined by “and”; a condition that tells them apart may be missing. Equal entries are not always repeated. For part of these data: Results with a measured potency or affinity are listed apart. Activity calls are given as the source filed them.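 Rule for the calls, unless noted: active = thallium flux through the channel raised or lowered by more than 3 SD from vehicle-only wells, actives on both sides; inactive = the rest.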

Test [1] is described as follows: blockers of polyQ-driven CASP3 activation – cell-based (AID 1583). The following applies: polyglutamine-induced caspase-3 activation, cell assay; stronger effect = higher value;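 tested at 10 µM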.
Test [2] can be described thus: yeast 75Q aggregation reduction – 75Q-TubU reporter (AID 1593). The settings on record: Yeast 75Q polyglutamine aggregation reporter.
Test [3] in a line: restoration of touch response, mutant HTT neurons – whole organism, C. elegans mechanosensory neurons, N-terminal huntingtin (AID 1599). The settings on record: C. elegans polyQ-huntingtin mechanosensory neurons, stronger effect = higher value.
The nature of test [4]: blockers of cytochrome c efflux from mitochondria – biochemical, purified mitochondria (AID 1603).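 Note: mouse liver mitochondria challenged with calcium chloride; signal normalized to the plate average as 100%.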 The following applies: stronger effect = lower value.
The nature of test [5]: polyglutamine aggregate formation blockers (AID 1604). The settings on record: polyglutamine-induced protein aggregation inhibition assay; stronger effect = higher value; tested at 2.5 µM.
The nature of test [6]: glutamate transport activators, MN-1 cells, MN-1 cell line (AID 1612).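 Note: tested at 1 µM final; 0% = mean of DMSO vehicle wells on each plate; positive means more glutamate uptake than control and negative means less.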 The settings on record: MN-1 motor neuron cells, stronger effect = higher value.
A short description of test [7]: 75Q-TubH aggregate inhibition, S. cerevisiae, yeast (AID 1616). The following applies: S. cerevisiae 75Q-TubH polyglutamine aggregation suppression; stronger effect = higher value.
The subject of test [8] is Hepatitis C virus NS3 helicase. Description: blockers of NS3h binding to DNA – biochemical, fluorescence polarization, NIH Clinical Collection, primary screen (AID 743270; call rule not given here). The following applies: NS3 helicase binding to Cy5-dT15 DNA, stronger effect = higher value, concentration not given here. (In general: Fluorescence polarisation rises when a labelled molecule tumbles more slowly, as on binding a larger partner.)

The target of test [9] is Single-stranded DNA-binding protein (Escherichia coli (strain K12)) (UniProt P0AGE0). In words: SSB-ssDNA binding inhibitors – biochemical, fluorescence polarization, NIH Clinical Collection, counter-screen for HCV NS3 helicase inhibitor project (AID 743271; in the data active = inhibition above about 28%). The settings on record: E. coli SSB-DNA binding, stronger effect = higher value, concentration not given here.
Test [10] in a line: compounds distorting NS3 helicase fluorescence signal – biochemical, NIH Clinical Collection, artefact control for HCV NS3 helicase inhibitor project (AID 743272; call rule not given here;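 note: HCV NS3 helicase with a Cy5 labelled single stranded DNA probe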). The following applies: fluorescence interference counterscreen, HCV NS3 helicase assay; stronger effect = lower value. A general note: A counterscreen serves to expose hits that act by an unwanted route or on another target.
The next test has as its system F380Y. In words: BK channel mutant inhibitors and activators – cell-based, U2OS BacMam, thallium flux, beta subunits, selectivity assay, profiling panel (AID 1259406).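 Note: initial slope of Thallos dye fluorescence rise after thallium is added; log ratio against the mean of 0.3% DMSO vehicle wells on the same plate.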 The settings on record: U2OS BacMam BK variants, at 30 µM.
In another test the test system is F380Y/beta2Delta. The description is as above. The settings on record: U2OS BacMam BK variants, at 30 µM.
The target in test [11] is Calcium-activated potassium channel subunit alpha-1 (Homo sapiens) + Leucine-rich repeat-containing protein 26 (Homo sapiens) (UniProt Q12791+Q2I0M4). The test is described as above. The settings on record: U2OS BacMam BK variants, F380Y/Slo1WT/gamma1, at 30 µM.
A further test relates to R275C. The description is as above. The settings on record: U2OS BacMam BK variants, at 30 µM.
A further test has as its system R275C/beta1. Described as above. The settings on record: U2OS BacMam BK variants, at 30 µM.
The next test has as its system R275C/beta2Delta. The description is as above. The settings on record: U2OS BacMam BK variants, at 30 µM.
Test [12] can be described thus: compounds altering circadian rhythm period length – cell-based, LOPAC library, luminescence reporter (AID 2774; call rule not given here;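 note: values are relative to mean of DMSO wells on each plate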). The settings on record: circadian reporter cells, at 7 µM, actives lie on both sides.
Test [13] deals with Hepatitis C virus NS3 helicase. Description: blockers of NS3h binding to ssDNA – biochemical, fluorescence polarization, LOPAC1280 library, primary screen (AID 687035; in the data active = inhibition above about 37%). The following applies: Purified HCV NS3 helicase, Cy5-dT15 ssDNA binding fluorescence polarization; stronger effect = higher value; concentration not given here.
Test [14] in a line: compounds altering Cy5-DNA-NS3h complex signal – biochemical, LOPAC1280, artefact control for HCV NS3 helicase inhibitor project (AID 687037; call rule not given here). The settings on record: Cy5-DNA-NS3h complex fluorescence interference counterscreen.
Test [15] is described as follows: blockers of cellular phospholipid synthesis – cell-based, LOPAC library, screen 4, primary screen (AID 1347384; call rule not given here). The following applies: animal cells, phospholipid biosynthesis inhibition screen; at 10 µM.

Sequence of Calcium-activated potassium channel subunit alpha-1 (Homo sapiens) + Leucine-rich repeat-containing protein 26 (Homo sapiens) (Q2I0M4 whole entry, looked up, one chain of several): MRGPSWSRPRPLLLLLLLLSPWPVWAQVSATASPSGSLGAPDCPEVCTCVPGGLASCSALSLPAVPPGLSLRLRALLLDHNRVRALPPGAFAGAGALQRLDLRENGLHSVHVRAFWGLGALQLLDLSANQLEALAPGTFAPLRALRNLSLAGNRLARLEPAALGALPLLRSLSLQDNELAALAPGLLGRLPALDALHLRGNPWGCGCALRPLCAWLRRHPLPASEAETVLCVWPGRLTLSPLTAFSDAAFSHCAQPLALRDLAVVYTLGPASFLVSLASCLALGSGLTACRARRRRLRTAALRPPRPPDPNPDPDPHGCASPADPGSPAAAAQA

With `O=C1CN(/N=C/c2ccc([N+](=O)[O-])o2)C(=O)N1`, the inhibition in [1] was 27%. The molecule also returned a score in [2] of 0.72. In [3], this molecule came in with a rescue above control of 4.47. Also, the cytochrome c release ratio in [4] was 0.76. Moreover, in test [5], the inhibition of aggregation was found to be 41.5%. In addition, the glutamate uptake change in test [6] turned out to be 23.4%. Besides, in test [7], the aggregation suppression score is 0.814.

Take `NC(=O)c1cccnc1`: the inhibition in test [8] is 0.66% (inactive); in test [9], -1.97% (inactive). Further, the fluorescence ratio in test [10] is 1.01 (inactive). Moreover, the log fold change Tl+ flux in the test with F380Y is -0.0169 (inactive); in the test with F380Y/beta2Delta, -0.015 (inactive); in test [11], 0.0332 (inactive); in the test with R275C, -0.0297 (inactive); with R275C/beta1, 0.0353 (inactive); with R275C/beta2Delta, 0.0215 (inactive).

Turning to `CC(C)(C)NCC(O)c1ccc(O)c(CO)c1` (configuration not stated), the inhibition was -4.84% in [1], 0% (inactive) in test [13], -1.19% (inactive) in [8] and 2.98% (inactive) in [9]. Besides, in test [2], the score amounted to 1.14. Besides, the rescue above control in test [3] is 0.08. Further, in test [4], the cytochrome c release ratio is 3.64. Moreover, the inhibition of aggregation in [5] came out at 25%. In addition, the glutamate uptake change in [6] is -8.12%. Besides, the aggregation suppression score in [7] is 0.989. In [12], the period change was -0.055 hour (inactive) and -0.15 hour (inactive). Moreover, the fluorescence ratio (interference) in test [14] was 1 (inactive). Besides, the fluorescence ratio in [10] was 0.94 (inactive). For the same molecule, the call in test [15] was inactive.

As for `COC(=O)C1=C(C)NC(C)=C(C(=O)OCCN(C)Cc2ccccc2)C1c1cccc([N+](=O)[O-])c1` (configuration not stated), the inhibition in [1] is 5.3%; in test [13] it was 3% (inactive); in test [8], -1.36% (inactive); in test [9], 7.91% (inactive). The score in test [2] is 1.16. Besides, the rescue above control in [3] was 19.4. Also, the cytochrome c release ratio in [4] was 1.07. Further, the inhibition of aggregation in test [5] came to 11.1%. Further, the glutamate uptake change in test [6] was -14.8%. Also, in [7], the aggregation suppression score amounted to 0.61. The period change in test [12] is -0.09 h (inactive). In test [14], the fluorescence ratio (interference) is 1 (inactive). The fluorescence ratio in [10] is 0.91 (inactive). In [15], the molecule was classed as inactive. Further, the log fold change Tl+ flux in the test with F380Y is -0.089 (inactive); in the test on F380Y/beta2Delta, -0.158 (active); in test [11] it was -0.059 (inactive); in the test on R275C, -0.031 (inactive); in the test with R275C/beta1, -0.044 (inactive); with R275C/beta2Delta it was 0.0144 (inactive).

For `CN/C(=C\[N+](=O)[O-])NCCSCc1ccc(CN(C)C)o1`, the inhibition in test [1] is 6.1%; in test [13], -3% (inactive); in test [8], 0.45% (inactive); in test [9], 6.39% (inactive). The same molecule came in with a score in test [2] of 1.61. The same molecule returned a rescue above control in test [3] of -10.5. Moreover, the cytochrome c release ratio in [4] amounted to 0.8. Also, the inhibition of aggregation in test [5] was found to be 71.9%. For the same molecule, the glutamate uptake change in test [6] is -10.5%. This molecule registered an aggregation suppression score in test [7] of 1.66. The period change in test [12] is 0.16 h (inactive). The fluorescence ratio (interference) in test [14] is 0.9 (inactive). In test [10], the fluorescence ratio is 0.89 (inactive). The result in test [15] was inactive. Also, the log fold change Tl+ flux was -0.0669 (inactive) with F380Y; 0.0319 (inactive) with F380Y/beta2Delta; -0.0244 (inactive) in test [11]; 0.017 (inactive) in the test on R275C; 0.0242 (inactive) in the test with R275C/beta1; -0.00414 (inactive) in the test with R275C/beta2Delta.

As for `COc1ccc2cc([C@H](C)C(=O)O)ccc2c1`, the inhibition in test [1] is -27.8%; in test [13], -6% (inactive). The molecule further registered a score in test [2] of 0.32. The same molecule came in with a rescue above control in [3] of -11.2. Also, the cytochrome c release ratio in test [4] amounted to 0.95. This molecule returned an inhibition of aggregation in [5] of 74%. Moreover, the glutamate uptake change in test [6] was found to be 6.08%. The same molecule showed an aggregation suppression score in [7] of 0.196. Moreover, the period change in test [12] is -0.095 h (inactive). Besides, the fluorescence ratio (interference) in test [14] is 1 (inactive). Besides, the call in [15] was inactive. Also, the log fold change Tl+ flux in the test with F380Y is 0.000985 (inactive); with F380Y/beta2Delta, 0.00769 (inactive); in test [11] it was 0.0442 (inactive); in the test on R275C, -0.0405 (inactive); in the test on R275C/beta1, -0.0361 (inactive); with R275C/beta2Delta it was -0.0194 (inactive).

For orientation: inhibition means the drop in the measured response relative to a control, in per cent.
